In the supplement of paper PMC10849652:
Of roughly 7,900 targets only a part is listed; those with a hit were picked by preference. About 0.6% of all pairs of compound and target were hits.

What was measured:
Experiment in all cases: log2 fold change, soluble protein after heating vs DMSO (PISA); higher = thermal stabilisation; K562 cells, 10 uM, 30 min; active = over 0.2 and 3.5 SD of the protein, either way, in both replicates (recomputed)
saracatinib = compound: CN1CCN(CCOc2cc(OC3CCOCC3)c3c(Nc4c(Cl)ccc5c4OCO5)ncnc3c2)CC1 [saracatinib]
Summary of the method: (§1)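 Values are thermal stability changes relative to control samples and are taken from duplicates. They are stated as log2 fold changes. Before quantification by TMTpro 16plex LC-MS/MS with equalised channel sums, K562 cells at 2×10^6 cells/mL were treated with 10 μM compound for 30 min, heated in aliquots for 3 min across 48°C-58°C, pooled, extracted in PBS with 0.5% NP-40 at 4°C, and centrifuged at 21,000xg for 90 min to give the soluble supernatant.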

sotrastaurin = compound: CN1CCN(c2nc(C3=C(c4c[nH]c5ccccc45)C(=O)NC3=O)c3ccccc3n2)CC1 [sotrastaurin]
Summary of the method: as §1

alvocidib = compound: CN1CC[C@H](c2c(O)cc(O)c3c(=O)cc(-c4ccccc4Cl)oc23)[C@H](O)C1 [alvocidib]
Summary of the method: as §1

Tubastatin A = compound: CN1CCc2c(c3ccccc3n2Cc2ccc(C(=O)NO)cc2)C1 [Tubastatin A]
Summary of the method: as §1

[1] = compound: CNC(=O)C1=CC=CC=C1NC2=NC(=NC=C2Cl)NC3=C(C=C(C=C3)N4CCOCC4)OC
Summary of the method: as §1

defactinib = compound: CNC(=O)c1ccc(Nc2ncc(C(F)(F)F)c(NCc3nccnc3N(C)S(C)(=O)=O)n2)cc1 [defactinib]
Summary of the method: as §1

rucaparib = compound: CNCc1ccc(-c2[nH]c3cc(F)cc4c3c2CCNC4=O)cc1 [rucaparib]
Summary of the method: as §1

[2] = compound: CNc1nc(-c2ccc3c(N)n[nH]c3c2)cc(N2C[C@@H](C(=O)NC3CCCCC3)CC[C@H]2C)n1
Summary of the method: as §1

encorafenib = compound: COC(=O)N[C@@H](C)CNc1nccc(-c2cn(C(C)C)nc2-c2cc(Cl)cc(NS(C)(=O)=O)c2F)n1 [encorafenib]
Summary of the method: as §1

[3] = compound: COC(=O)[C@H](CCSC)NC(=O)C1=C(C=C(C=C1)NC[C@H](CS)N)C2=CC=CC=C2
Summary of the method: as §1

[4] = compound: COC1=CC=C(C=C1)CN2C=CC3=C2C=C(C=C3)C(=O)NO
Summary of the method: as §1

filanesib = compound: CON(C)C(=O)N1N=C(c2cc(F)ccc2F)S[C@@]1(CCCN)c1ccccc1 [filanesib]
Summary of the method: as §1

zotarolimus = compound: CO[C@H]1C[C@@H]2CC[C@@H](C)[C@@](O)(O2)C(=O)C(=O)N2CCCC[C@H]2C(=O)O[C@H]([C@H](C)C[C@@H]2CC[C@H](n3cnnn3)[C@H](OC)C2)CC(=O)[C@H](C)/C=C(\C)[C@@H](O)[C@@H](OC)C(=O)[C@H](C)C[C@H](C)/C=C/C=C/C=C/1C [zotarolimus]
Summary of the method: as §1

idasanutlin = compound: COc1cc(C(=O)O)ccc1NC(=O)[C@@H]1N[C@@H](CC(C)(C)C)[C@](C#N)(c2ccc(Cl)cc2F)[C@H]1c1cccc(Cl)c1F [idasanutlin]
Summary of the method: as §1

alisertib = compound: COc1cc(Nc2ncc3c(n2)-c2ccc(Cl)cc2C(c2c(F)cccc2OC)=NC3)ccc1C(=O)O [alisertib]
Summary of the method: as §1

[5] = compound: COc1cc2nc(-c3cc(F)ccc3O)nc(N[C@@H]3CNC[C@H]3C(C)(C)O)c2cc1OC
Summary of the method: as §1

gefitinib = compound: COc1cc2ncnc(Nc3ccc(F)c(Cl)c3)c2cc1OCCCN1CCOCC1 [gefitinib]
Summary of the method: as §1

[6] = compound: COc1cccc2cc(-c3nc([C@H]4CC[C@H](C(=O)O)CC4)n4ncnc(N)c34)[nH]c12
Summary of the method: as §1

lapatinib = compound: CS(=O)(=O)CCNCc1ccc(-c2ccc3ncnc(Nc4ccc(OCc5cccc(F)c5)c(Cl)c4)c3c2)o1 [lapatinib]
Summary of the method: as §1

pictilisib = compound: CS(=O)(=O)N1CCN(Cc2cc3nc(-c4cccc5[nH]ncc45)nc(N4CCOCC4)c3s2)CC1 [pictilisib]
Summary of the method: as §1

Measured: log2 fold change

WDR62 isoform 4 (UniProt O43379)
inactive: saracatinib -0.025 | sotrastaurin 0.037 | alvocidib -0.074 | Tubastatin A 0.027 | [1] -0.165 | defactinib -0.06 | rucaparib -0.035 | [2] 0.017 | encorafenib 0.015 | [3] 0.014 | [4] -0.036 | filanesib 0.016 | zotarolimus 0.028 | idasanutlin 0.02 | alisertib -0.024 | [5] -0.026 | gefitinib 0.049 | [6] 0.046 | lapatinib 0.054 | pictilisib 0.015

WDHD1 (UniProt O75717)
inactive: saracatinib -0.027 | sotrastaurin -0.067 | alvocidib -0.135 | Tubastatin A 0.079 | [1] 0.075 | defactinib -0.201 | rucaparib -0.06 | [2] 0 | encorafenib 0.119 | [3] -0.022 | [4] 0.013 | filanesib -0.003 | zotarolimus 0.031 | idasanutlin 0.005 | alisertib 0.036 | [5] 0.011 | gefitinib 0.013 | [6] -0.012 | lapatinib 0.006 | pictilisib -0.015

TRIP10 isoform 2 (UniProt Q15642)
inactive: saracatinib 0.021 | sotrastaurin 0.151 | alvocidib 0 | Tubastatin A 0.051 | [1] -0.258 | defactinib -0.196 | rucaparib 0.071 | [2] -0.081 | encorafenib -0.147 | [3] -0.246 | [4] -0.032 | filanesib -0.213 | zotarolimus 0.013 | idasanutlin 0.128 | alisertib -0.029 | [5] 0.109 | gefitinib 0.062 | [6] -0.09 | lapatinib -0.083 | pictilisib 0.06

UNC119B (UniProt A6NIH7)
Sequence of UniProt A6NIH7 (A6NIH7 whole entry, looked up): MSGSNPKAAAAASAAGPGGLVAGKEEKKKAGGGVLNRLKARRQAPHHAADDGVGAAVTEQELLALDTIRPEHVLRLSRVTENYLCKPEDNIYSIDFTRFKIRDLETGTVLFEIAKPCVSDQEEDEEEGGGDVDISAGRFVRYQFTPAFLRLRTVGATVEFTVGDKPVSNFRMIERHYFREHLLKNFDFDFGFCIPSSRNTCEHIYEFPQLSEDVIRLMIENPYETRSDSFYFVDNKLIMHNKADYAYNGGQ
inactive: saracatinib -0.076 | sotrastaurin 0.013 | alvocidib -0.206 | Tubastatin A 0.124 | [1] -0.031 | defactinib -0.064 | rucaparib 0.133 | [2] 0.316 | encorafenib 0.026 | [3] -0.048 | [4] -0.232 | filanesib 0.059 | zotarolimus 0.074 | idasanutlin -0.034 | alisertib -0.185 | [5] 0.069 | gefitinib 0.116 | [6] -0.002 | lapatinib 0.06 | pictilisib 0.092

VPS18 (UniProt Q9P253)
inactive: saracatinib -0.034 | sotrastaurin -0.156 | alvocidib -0.118 | Tubastatin A -0.052 | [1] -0.003 | defactinib -0.068 | rucaparib 0.099 | [2] 0.029 | encorafenib 0.031 | [3] -0.076 | [4] -0.011 | filanesib 0.009 | zotarolimus 0.024 | idasanutlin -0.053 | alisertib -0.102 | [5] -0.017 | gefitinib -0.028 | [6] -0.041 | lapatinib 0.033 | pictilisib -0.07

UPF3B (UniProt Q9BZI7)
Sequence of UniProt Q9BZI7 (Q9BZI7 whole entry, looked up): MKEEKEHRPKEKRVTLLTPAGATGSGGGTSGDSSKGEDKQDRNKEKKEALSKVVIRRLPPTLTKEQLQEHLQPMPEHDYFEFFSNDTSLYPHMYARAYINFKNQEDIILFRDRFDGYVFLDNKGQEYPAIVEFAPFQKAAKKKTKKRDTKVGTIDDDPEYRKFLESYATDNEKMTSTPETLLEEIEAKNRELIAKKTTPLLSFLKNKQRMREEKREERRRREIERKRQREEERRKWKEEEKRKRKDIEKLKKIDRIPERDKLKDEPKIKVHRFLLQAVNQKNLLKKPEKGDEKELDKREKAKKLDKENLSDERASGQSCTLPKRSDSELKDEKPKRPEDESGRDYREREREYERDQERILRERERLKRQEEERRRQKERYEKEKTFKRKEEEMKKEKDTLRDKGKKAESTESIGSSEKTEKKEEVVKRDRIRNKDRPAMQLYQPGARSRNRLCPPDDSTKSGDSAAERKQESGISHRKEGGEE
inactive: saracatinib -0.099 | sotrastaurin 0.002 | alvocidib 0.423 | Tubastatin A 0.114 | [1] 0.045 | defactinib 0.413 | rucaparib 0.286 | [2] 0.035 | encorafenib 0.108 | [3] 0.007 | [4] -0.044 | filanesib 0.26 | zotarolimus -0.015 | idasanutlin 0.209 | alisertib -0.048 | [5] 0.187 | gefitinib 0.061 | [6] -0.114 | lapatinib 0.234 | pictilisib -0.058

TTI2 (UniProt Q6NXR4)
Sequence of UniProt Q6NXR4 (Q6NXR4 whole entry, looked up): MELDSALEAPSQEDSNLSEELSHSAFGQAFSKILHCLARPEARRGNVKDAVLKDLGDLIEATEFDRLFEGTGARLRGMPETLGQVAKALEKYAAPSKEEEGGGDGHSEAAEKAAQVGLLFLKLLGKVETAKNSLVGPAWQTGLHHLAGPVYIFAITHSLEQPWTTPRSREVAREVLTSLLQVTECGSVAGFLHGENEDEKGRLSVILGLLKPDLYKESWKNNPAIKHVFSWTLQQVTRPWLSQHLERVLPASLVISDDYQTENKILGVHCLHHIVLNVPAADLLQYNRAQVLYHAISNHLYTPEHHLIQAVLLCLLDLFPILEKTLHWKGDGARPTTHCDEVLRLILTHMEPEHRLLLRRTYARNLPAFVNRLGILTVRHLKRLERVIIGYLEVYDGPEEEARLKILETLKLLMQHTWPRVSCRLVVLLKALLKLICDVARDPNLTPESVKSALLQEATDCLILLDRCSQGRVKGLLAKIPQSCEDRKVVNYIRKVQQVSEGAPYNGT
inactive: saracatinib -0.028 | sotrastaurin -0.187 | alvocidib 0.027 | Tubastatin A -0.02 | [1] 0.051 | defactinib -0.073 | rucaparib 0.119 | [2] -0.036 | encorafenib 0.037 | [3] -0.038 | [4] 0.012 | filanesib 0.06 | zotarolimus -0.008 | idasanutlin -0.04 | alisertib 0.028 | [5] -0.034 | gefitinib -0.081 | [6] -0.025 | lapatinib 0.033

USP7 (UniProt Q93009)
Sequence of UniProt Q93009 (Q93009 whole entry, looked up): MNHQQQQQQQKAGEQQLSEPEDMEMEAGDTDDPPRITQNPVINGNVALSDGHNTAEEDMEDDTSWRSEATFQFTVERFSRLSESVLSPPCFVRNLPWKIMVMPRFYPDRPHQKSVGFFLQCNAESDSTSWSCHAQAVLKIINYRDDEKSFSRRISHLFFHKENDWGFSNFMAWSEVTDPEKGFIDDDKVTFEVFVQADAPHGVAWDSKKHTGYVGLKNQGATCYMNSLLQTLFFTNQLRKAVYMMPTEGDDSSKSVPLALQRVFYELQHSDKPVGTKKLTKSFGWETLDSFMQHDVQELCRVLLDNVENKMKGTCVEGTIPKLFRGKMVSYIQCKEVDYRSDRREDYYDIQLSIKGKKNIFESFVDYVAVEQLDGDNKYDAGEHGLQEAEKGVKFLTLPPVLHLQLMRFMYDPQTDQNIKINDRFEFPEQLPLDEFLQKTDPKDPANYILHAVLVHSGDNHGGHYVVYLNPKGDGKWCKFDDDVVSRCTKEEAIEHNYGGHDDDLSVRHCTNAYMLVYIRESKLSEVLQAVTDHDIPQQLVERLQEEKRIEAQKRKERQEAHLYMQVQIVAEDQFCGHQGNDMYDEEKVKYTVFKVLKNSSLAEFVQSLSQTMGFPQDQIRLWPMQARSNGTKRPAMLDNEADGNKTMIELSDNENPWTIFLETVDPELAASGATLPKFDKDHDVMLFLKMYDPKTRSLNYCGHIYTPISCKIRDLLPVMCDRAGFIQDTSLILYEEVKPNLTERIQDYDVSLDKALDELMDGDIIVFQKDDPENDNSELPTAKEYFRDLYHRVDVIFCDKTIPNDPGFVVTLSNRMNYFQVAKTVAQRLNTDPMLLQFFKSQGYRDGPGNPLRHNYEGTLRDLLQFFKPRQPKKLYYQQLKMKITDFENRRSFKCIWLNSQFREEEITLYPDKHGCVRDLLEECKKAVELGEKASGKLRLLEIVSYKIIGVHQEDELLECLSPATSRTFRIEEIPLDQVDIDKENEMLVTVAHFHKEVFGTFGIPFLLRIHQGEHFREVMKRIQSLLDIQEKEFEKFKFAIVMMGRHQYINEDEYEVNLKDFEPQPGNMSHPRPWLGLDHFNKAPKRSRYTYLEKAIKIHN
inactive: saracatinib -0.087 | sotrastaurin -0.083 | alvocidib -0.147 | Tubastatin A 0.023 | [1] -0.106 | defactinib -0.104 | rucaparib 0.03 | [2] 0.152 | encorafenib 0.057 | [3] -0.06 | [4] 0.034 | filanesib -0.14 | zotarolimus -0.007 | idasanutlin -0.053 | alisertib 0.144 | [5] 0.039 | gefitinib 0.04 | [6] 0.019 | lapatinib -0.029 | pictilisib 0.002

USP15 (UniProt Q9Y4E8)
Sequence of UniProt Q9Y4E8 (Q9Y4E8 whole entry, looked up): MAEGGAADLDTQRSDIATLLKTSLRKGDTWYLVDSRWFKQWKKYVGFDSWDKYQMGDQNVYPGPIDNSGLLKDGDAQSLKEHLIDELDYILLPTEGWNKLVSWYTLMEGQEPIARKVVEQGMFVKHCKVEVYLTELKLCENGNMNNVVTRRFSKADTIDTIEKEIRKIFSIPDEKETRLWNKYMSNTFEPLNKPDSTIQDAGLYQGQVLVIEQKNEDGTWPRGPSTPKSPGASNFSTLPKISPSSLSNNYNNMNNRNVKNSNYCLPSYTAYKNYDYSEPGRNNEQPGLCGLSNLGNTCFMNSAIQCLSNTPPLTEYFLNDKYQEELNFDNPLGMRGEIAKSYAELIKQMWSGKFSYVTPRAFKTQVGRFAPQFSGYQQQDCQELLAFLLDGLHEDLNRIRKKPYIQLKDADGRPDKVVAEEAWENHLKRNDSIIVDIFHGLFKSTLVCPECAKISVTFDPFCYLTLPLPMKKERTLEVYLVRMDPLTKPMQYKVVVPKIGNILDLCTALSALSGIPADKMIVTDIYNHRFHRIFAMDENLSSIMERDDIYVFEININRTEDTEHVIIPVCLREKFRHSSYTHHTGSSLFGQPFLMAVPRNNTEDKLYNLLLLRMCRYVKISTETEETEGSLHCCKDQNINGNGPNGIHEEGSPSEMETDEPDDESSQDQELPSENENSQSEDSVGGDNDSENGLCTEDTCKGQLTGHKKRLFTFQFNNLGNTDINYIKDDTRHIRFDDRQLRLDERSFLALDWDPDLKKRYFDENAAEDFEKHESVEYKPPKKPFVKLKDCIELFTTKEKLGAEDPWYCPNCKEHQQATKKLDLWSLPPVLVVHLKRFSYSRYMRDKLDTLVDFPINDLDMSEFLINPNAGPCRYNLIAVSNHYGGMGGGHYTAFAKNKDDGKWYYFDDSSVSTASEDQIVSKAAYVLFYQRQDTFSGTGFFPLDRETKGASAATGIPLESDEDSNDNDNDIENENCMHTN
inactive: saracatinib -0.013 | sotrastaurin -0.093 | alvocidib -0.069 | Tubastatin A 0.014 | [1] 0.049 | defactinib -0.093 | rucaparib 0.032 | [2] 0.019 | encorafenib 0.061 | [3] -0.031 | [4] 0.027 | filanesib -0.004 | zotarolimus 0.051 | idasanutlin -0.018 | alisertib -0.043 | [5] 0.016 | gefitinib 0.028 | [6] -0.05 | lapatinib -0.021 | pictilisib -0.027

TYW1 (UniProt Q9NV66)
inactive: saracatinib 0.089 | sotrastaurin -0.059 | alvocidib -0.064 | Tubastatin A -0.033 | [1] 0.031 | defactinib -0.055 | rucaparib 0.052 | [2] -0.061 | encorafenib 0.028 | [3] -0.059 | [4] -0.16 | filanesib -0.01 | zotarolimus 0.019 | idasanutlin -0.023 | alisertib 0 | [5] 0.095 | gefitinib 0.013 | [6] -0.006 | lapatinib 0 | pictilisib -0.147

TMEM189-UBE2V1 (UniProt I3L0A0)
inactive: saracatinib 0.041 | sotrastaurin 0.157 | alvocidib 0.016 | Tubastatin A -0.007 | [1] -0.004 | defactinib -0.014 | rucaparib -0.059 | [2] -0.038 | encorafenib 0 | [3] 0.018 | [4] -0.034 | filanesib -0.051 | zotarolimus -0.049 | idasanutlin -0.024 | alisertib -0.105 | [5] -0.048 | gefitinib -0.034 | [6] 0.112 | lapatinib 0.011 | pictilisib -0.026

VPS8 (UniProt Q8N3P4)
inactive: saracatinib -0.009 | sotrastaurin -0.096 | alvocidib -0.038 | Tubastatin A 0.09 | [1] 0.002 | defactinib -0.171 | rucaparib 0.023 | [2] -0.015 | encorafenib 0.093 | [3] -0.078 | [4] 0.092 | filanesib 0.001 | zotarolimus 0.043 | idasanutlin -0.03 | alisertib 0.133 | [5] 0.01 | gefitinib 0.076 | [6] -0.025 | lapatinib 0.046 | pictilisib 0.055

TRIM44 (UniProt Q96DX7)
inactive: saracatinib 0.035 | sotrastaurin -0.076 | alvocidib -0.008 | Tubastatin A 0.116 | [1] -0.01 | defactinib -0.053 | rucaparib -0.092 | [2] -0.026 | encorafenib 0.032 | [3] 0.025 | [4] -0.074 | filanesib 0.022 | zotarolimus 0.005 | idasanutlin -0.025 | alisertib 0.008 | [5] -0.047 | gefitinib -0.027 | [6] -0.033 | lapatinib 0.025 | pictilisib 0.039

TSG101 (UniProt Q99816)
Sequence of UniProt Q99816 (Q99816 whole entry, looked up): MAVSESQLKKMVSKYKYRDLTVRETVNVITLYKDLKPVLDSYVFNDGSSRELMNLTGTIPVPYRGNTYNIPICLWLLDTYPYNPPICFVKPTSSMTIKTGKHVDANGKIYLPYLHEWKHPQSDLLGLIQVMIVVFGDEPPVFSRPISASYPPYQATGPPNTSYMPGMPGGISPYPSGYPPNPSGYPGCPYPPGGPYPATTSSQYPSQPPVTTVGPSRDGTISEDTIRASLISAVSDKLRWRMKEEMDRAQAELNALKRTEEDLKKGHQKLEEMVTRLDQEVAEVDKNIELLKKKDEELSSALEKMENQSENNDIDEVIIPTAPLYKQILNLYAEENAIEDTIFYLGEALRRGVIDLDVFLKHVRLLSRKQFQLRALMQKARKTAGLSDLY
inactive: saracatinib -0.008 | sotrastaurin -0.047 | alvocidib -0.076 | Tubastatin A 0 | [1] 0.011 | defactinib -0.12 | rucaparib -0.006 | [2] -0.044 | encorafenib -0.007 | [3] -0.032 | [4] 0 | filanesib -0.07 | zotarolimus 0.029 | idasanutlin -0.031 | alisertib -0.049 | [5] 0.007 | gefitinib 0.011 | [6] 0.016 | lapatinib -0.013 | pictilisib 0.025

U2AF2 (UniProt P26368)
Sequence of UniProt P26368 (P26368 whole entry, looked up): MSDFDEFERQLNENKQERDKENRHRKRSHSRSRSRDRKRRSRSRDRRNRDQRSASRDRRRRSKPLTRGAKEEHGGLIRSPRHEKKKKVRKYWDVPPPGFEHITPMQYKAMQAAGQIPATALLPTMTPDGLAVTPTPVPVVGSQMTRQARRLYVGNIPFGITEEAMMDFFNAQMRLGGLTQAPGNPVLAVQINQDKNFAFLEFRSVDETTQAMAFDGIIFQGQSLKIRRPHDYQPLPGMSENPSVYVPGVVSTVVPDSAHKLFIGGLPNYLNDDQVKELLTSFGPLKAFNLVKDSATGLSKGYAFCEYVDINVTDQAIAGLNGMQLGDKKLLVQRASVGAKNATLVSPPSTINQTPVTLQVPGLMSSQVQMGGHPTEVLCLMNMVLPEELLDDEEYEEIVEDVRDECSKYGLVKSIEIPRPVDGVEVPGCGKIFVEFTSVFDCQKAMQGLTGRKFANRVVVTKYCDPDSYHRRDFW
inactive: saracatinib 0.022 | sotrastaurin 0.056 | alvocidib -0.038 | Tubastatin A -0.007 | [1] -0.181 | defactinib -0.035 | rucaparib 0.163 | [2] -0.037 | encorafenib -0.037 | [3] 0.001 | [4] 0.038 | filanesib 0.071 | zotarolimus 0.018 | idasanutlin 0.042 | alisertib -0.089 | [5] 0.014 | gefitinib 0.028 | [6] 0.074 | lapatinib -0.013 | pictilisib 0.013

VPS33B (UniProt Q9H267)
Sequence of UniProt Q9H267 (Q9H267 whole entry, looked up): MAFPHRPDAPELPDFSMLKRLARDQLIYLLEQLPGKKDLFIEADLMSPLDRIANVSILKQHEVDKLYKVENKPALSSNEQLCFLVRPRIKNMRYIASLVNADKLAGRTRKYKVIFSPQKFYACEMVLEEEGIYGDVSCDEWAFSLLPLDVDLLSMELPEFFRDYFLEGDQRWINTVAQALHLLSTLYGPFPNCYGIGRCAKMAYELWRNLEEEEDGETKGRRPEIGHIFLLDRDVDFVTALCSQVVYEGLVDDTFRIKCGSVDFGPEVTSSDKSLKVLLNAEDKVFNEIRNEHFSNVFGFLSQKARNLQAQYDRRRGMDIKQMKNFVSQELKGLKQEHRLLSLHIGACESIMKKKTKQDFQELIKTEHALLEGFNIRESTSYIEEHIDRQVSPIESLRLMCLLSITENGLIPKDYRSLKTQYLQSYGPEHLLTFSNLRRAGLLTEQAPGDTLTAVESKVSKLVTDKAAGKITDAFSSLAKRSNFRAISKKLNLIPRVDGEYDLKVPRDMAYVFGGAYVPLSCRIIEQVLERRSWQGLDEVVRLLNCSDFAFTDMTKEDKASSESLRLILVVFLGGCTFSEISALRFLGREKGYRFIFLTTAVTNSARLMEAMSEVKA
inactive: saracatinib -0.088 | sotrastaurin -0.117 | alvocidib -0.008 | Tubastatin A 0.039 | [1] -0.071 | defactinib -0.078 | rucaparib 0.196 | [2] 0.052 | encorafenib 0.111 | [3] -0.058 | [4] 0.027 | filanesib 0.011 | zotarolimus 0.026 | idasanutlin -0.036 | alisertib -0.116 | [5] -0.046 | gefitinib 0.118 | [6] -0.147 | lapatinib 0.011 | pictilisib -0.035
